Data published in PubChem BioAssay.
A number with no mark means an inactive call. For some assays here: Measured potencies and affinities stand elsewhere. Active and inactive are the calls of the source. Unless noted, no rule for the calls is given here.

Tests used:
[1] = antimalarial activity against Dd2 strain (AID 2302;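 active = growth inhibition above 50% at the single 2 µM test dose, taken to imply half-maximal potency below 2 µM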;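 also: 0% = DMSO untreated growth and 100% = chloroquine plus artemisinin killed control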); settings: P. falciparum Dd2 in RBCs, LDH growth readout, 72 h; at 2 µM; stronger effect = higher value
[2] = HepG2 cytotoxicity, primary screen, cytotoxicity control for P. falciparum antimalarial project, cell-based, ATP luminescence (AID 2303;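 active = inhibition above 50%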;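 also: 0% = DMSO wells and 100% = digitonin-killed cells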); settings: HepG2 viability, 24-48 h, at 10 µM, stronger effect = higher value
[3] = target: L-lactate dehydrogenase (Plasmodium falciparum (isolate CDC / Honduras)) (UniProt Q27743); experiment: PfLDH activity inhibition – cell lysate, 3D7 strain, counter-screen for P. falciparum growth inhibition project (AID 2304);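 also: 0% = vehicle and 100% = reference inhibitor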; settings: P. falciparum 3D7 crude extract, LDH APAD/NBT absorbance; at 2 µM; stronger effect = higher value
Sequence of L-lactate dehydrogenase (Plasmodium falciparum (isolate CDC / Honduras)) (Q27743 whole entry, looked up): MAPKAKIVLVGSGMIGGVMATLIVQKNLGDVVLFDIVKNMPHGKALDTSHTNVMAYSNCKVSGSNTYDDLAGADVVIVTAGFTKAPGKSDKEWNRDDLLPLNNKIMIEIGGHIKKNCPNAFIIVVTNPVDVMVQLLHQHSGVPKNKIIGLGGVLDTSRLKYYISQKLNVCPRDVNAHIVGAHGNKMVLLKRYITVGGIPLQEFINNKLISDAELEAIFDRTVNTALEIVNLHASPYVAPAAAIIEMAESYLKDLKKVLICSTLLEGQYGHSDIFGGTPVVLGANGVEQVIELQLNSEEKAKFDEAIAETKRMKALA

[4] = inhibition of 3D7 malaria parasite growth – strain 3D7 (AID 2306);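 also: 0% = DMSO wells and 100% = chloroquine plus artemisinin control wells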; settings: P. falciparum 3D7 erythrocytic growth, LDH absorbance, 72 h; at 2 µM; stronger effect = higher value
[5] = target: Calcium-dependent protein kinase 1 (Plasmodium falciparum (isolate 3D7)) (UniProt P62344); experiment: PfCDPK1 kinase inhibitors, biochemical, TCAMS library (AID 1159585; cut-off not given, nearly all actives have IC50 up to about 0.98 µM;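 also: inhibitors leave more ATP so luminescence rises with inhibition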); settings: recombinant PfCDPK1, Kinase-Glo ATP depletion luminescence
Sequence of Calcium-dependent protein kinase 1 (Plasmodium falciparum (isolate 3D7)) (P62344 whole entry, looked up): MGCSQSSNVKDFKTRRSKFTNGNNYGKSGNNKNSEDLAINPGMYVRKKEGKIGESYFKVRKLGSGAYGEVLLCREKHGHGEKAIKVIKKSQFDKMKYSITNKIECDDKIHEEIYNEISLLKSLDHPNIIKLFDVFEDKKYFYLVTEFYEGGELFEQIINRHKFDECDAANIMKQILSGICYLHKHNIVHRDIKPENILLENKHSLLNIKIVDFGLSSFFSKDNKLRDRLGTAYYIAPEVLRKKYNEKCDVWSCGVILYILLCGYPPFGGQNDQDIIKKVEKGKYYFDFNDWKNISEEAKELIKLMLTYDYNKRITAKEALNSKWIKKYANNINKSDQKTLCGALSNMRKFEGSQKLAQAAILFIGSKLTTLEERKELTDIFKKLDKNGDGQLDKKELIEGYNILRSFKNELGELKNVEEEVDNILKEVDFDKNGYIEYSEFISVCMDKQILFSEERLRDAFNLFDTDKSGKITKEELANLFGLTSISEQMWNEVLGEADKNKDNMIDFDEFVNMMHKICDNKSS

[6] = target: Plasmodium falciparum protein kinase 6 (PK6, PF3D7_1337100) (UniProt Q8IDW1); experiment: PfPK6 kinase inhibitors, biochemical, TCAMS library (AID 1159586); settings: recombinant PfPK6, Kinase-Glo ATP depletion luminescence
Sequence of Plasmodium falciparum protein kinase 6 (PK6, PF3D7_1337100) (Q8IDW1 1-305): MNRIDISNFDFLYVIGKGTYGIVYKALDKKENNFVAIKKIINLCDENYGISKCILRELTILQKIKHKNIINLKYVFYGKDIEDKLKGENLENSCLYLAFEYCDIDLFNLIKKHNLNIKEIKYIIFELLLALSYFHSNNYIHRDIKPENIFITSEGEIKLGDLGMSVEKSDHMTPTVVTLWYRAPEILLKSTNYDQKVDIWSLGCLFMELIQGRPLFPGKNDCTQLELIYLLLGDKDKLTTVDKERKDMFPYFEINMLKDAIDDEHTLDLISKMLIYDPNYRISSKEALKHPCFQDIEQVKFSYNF

[7] = target: Protein kinase 7 (PK7), Plasmodium falciparum 3D7 (PF3D7_0213400) (UniProt Q7YTF7); experiment: inhibition of Plasmodium PK7 catalytic activity – biochemical, TCAMS antimalarial set, Kinase-Glo luminescence (AID 1159587); settings: recombinant PfPK7, Kinase-Glo ATP depletion luminescence
Sequence of Protein kinase 7 (PK7), Plasmodium falciparum 3D7 (PF3D7_0213400) (Q7YTF7 1-343): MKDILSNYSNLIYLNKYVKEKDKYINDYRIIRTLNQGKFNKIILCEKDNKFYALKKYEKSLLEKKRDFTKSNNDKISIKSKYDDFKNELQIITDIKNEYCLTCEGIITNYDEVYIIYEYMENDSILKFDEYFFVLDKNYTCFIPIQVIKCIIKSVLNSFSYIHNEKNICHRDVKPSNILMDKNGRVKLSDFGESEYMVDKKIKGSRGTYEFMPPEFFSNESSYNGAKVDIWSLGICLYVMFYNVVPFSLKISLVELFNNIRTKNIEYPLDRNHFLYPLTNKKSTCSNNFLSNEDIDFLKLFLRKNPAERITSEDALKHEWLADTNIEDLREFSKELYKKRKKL

[8] = target: Calcium-dependent protein kinase 4 (Plasmodium falciparum (isolate 3D7)) (UniProt Q8IBS5); experiment: PfCDPK4 kinase inhibitors, biochemical, TCAMS library (AID 1159588; cut-off not given, nearly all actives have IC50 up to about 0.91 µM); settings: recombinant PfCDPK4, Kinase-Glo ATP depletion luminescence
Sequence of Calcium-dependent protein kinase 4 (Plasmodium falciparum (isolate 3D7)) (Q8IBS5 whole entry, looked up): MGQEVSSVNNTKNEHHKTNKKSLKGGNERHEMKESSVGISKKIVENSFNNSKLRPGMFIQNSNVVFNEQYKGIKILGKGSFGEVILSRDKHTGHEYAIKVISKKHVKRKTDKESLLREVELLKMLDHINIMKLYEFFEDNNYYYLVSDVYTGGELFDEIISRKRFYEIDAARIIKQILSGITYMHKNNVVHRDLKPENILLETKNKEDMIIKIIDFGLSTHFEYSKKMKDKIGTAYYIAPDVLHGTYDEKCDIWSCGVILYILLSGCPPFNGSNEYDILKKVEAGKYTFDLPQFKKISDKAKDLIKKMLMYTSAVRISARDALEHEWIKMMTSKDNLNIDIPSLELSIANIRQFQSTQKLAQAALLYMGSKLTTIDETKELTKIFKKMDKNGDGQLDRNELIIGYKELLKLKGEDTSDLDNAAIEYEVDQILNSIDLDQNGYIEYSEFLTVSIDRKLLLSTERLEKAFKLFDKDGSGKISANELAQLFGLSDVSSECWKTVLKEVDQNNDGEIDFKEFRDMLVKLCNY

| Compound | growth inhibition [1] | inhibition [2] | inhibition [3] | growth inhibition [4] | outcome [5] | outcome [6] | outcome [7] | outcome [8] |
| --- | --- | --- | --- | --- | --- | --- | --- | --- |
| Cc1noc(C)c1-c1ccc2c(Nc3ccccc3N3CCOCC3)c(C(=O)NCc3ccccc3)cnc2c1 | 6% | 23% | -2% | 91% (active) | inactive | inactive | inactive | inactive |
| CC(=O)Nc1cccc(-c2cn(-c3ccc(OCc4cccc(F)c4)c(Cl)c3)c3ncncc23)c1 | 66% (active) | 7% | -4% | 100% (active) | inactive | inactive | inactive | inactive |
| O=C(NCCCCCN1CCC(c2c[nH]c3ccccc23)CC1)Nc1cccc(Cl)c1 | 0% | 36% | -1% | 86% (active) | inactive | inactive | inactive | inactive |
| CCCn1c(Sc2ccc(C#N)c([N+](=O)[O-])c2)nnc1-c1ccc(N(C)C)cc1 | 98% (active) | 18% | 7% | 97% (active) | inactive | inactive | inactive | inactive |
| CCCc1cc(=O)oc2cc(OC)c(C(=O)CC(C)C)c(OC)c12 | 67% (active) | 3% | 2% | 81% (active) | inactive | inactive | inactive | inactive |
| COc1ccc(-c2cccc(CNC3CCN(C)CC3)c2)cc1S(=O)(=O)NCc1ccccc1 | 22% | 18% | -5% | 90% (active) | inactive | inactive | inactive | inactive |
| COc1ccc(C(=O)Nc2cc(Br)c3c(c2)CNCC3)cc1C(F)(F)F | 4% | 13% | 8% | 90% (active) | inactive | inactive | inactive | inactive |
| COc1ccc(C(=O)C2CCN(CCCCNC(=O)c3ccc(NC(=O)c4ccc(Cl)cc4)cc3)CC2)c(OC)c1 | 13% | 47% | 4% | 98% (active) | inactive | inactive | inactive | inactive |
| O=C(/C=C/c1ccc(Cl)c(Cl)c1)NCCCCCN1CCC(NC(=O)c2cccc(Cl)c2)CC1 | 23% | 12% | -6% | 98% (active) | inactive | inactive | inactive | inactive |
| COCCOc1cccc(CN2CCC(c3cc4nc(C)cc(C(F)(F)F)n4n3)C2)c1 (stereo unspecified) | 74% (active) | 25% | 2% | 85% (active) | inactive | inactive | inactive | inactive |
| Oc1ccc2[nH]c(-c3cccs3)nc2c1CN1CCC(O)(c2ccccc2)CC1 | 69% (active) | 10% | -1% | 93% (active) | inactive | inactive | inactive | inactive |
| CCN1CCN(c2cc(C)c3cc(NC(=O)c4cccc(OC)c4)ccc3n2)CC1 | 15% | 5% | 3% | 99% (active) | inactive | inactive | inactive | inactive |
| Cc1c(S(=O)(=O)Nc2ccc3nccc(N4C[C@@H](C)N[C@@H](C)C4)c3c2)sc2ccc(Cl)cc12 | -4% | -8% | 5% | 92% (active) | inactive | inactive | inactive | inactive |
| Cc1cc(OCCCN2CCCCC2)ccc1NC(=O)COc1ccc(Cl)cc1C(=O)c1cc(Cl)cc(C#N)c1 | 16% | 28% | -8% | 93% (active) | inactive | inactive | inactive | inactive |
| FC(F)(F)c1ccc2nc(-c3ccc(-c4ccc(CNCCc5ccncc5)cc4)cc3)[nH]c2c1 | 100% (active) | 26% | 6% | 100% (active) | inactive | inactive | inactive | inactive |
| NC(N)=Nc1nc(-c2cccc(NC(=O)CCCCCCCON3C(N)=NC(N)=NC34CCCCC4)c2)cs1 | 89% (active) | 1% | -8% | 96% (active) | inactive | inactive | inactive | inactive |
| CC(C)c1cc(Oc2c(I)cc(CCN=C(N)N)cc2I)ccc1O | 54% (active) | 19% | 3% | 98% (active) | inactive | inactive | inactive | inactive |
| Cc1cc(NN=Cc2ccccc2)c2cc(C(F)(F)F)ccc2n1 | 97% (active) | 30% | -6% | 101% (active) | inactive | inactive | inactive | inactive |
| COc1ccc(-c2ccc(NC(=O)c3cccc(F)c3)cc2)cc1CN1CCCN(C)CC1 | 49% | 32% | -1% | 100% (active) | inactive | inactive | inactive | inactive |

| Compound | growth inhibition [1] | inhibition [2] | inhibition [3] | growth inhibition [4] | outcome [5] | outcome [6] | outcome [7] | outcome [8] |
| --- | --- | --- | --- | --- | --- | --- | --- | --- |
| O=C(Cc1cccc(O)c1)Nc1ccc(-c2cccc(-c3nc4ccc(C(F)(F)F)cc4[nH]3)c2)cc1 | 1% | 14% | 2% | 86% (active) | inactive | inactive | inactive | inactive |
| Cn1nc(-c2cccc(CNCCc3cccs3)c2)c2cnc(NC3CCCC3)nc21 | -1% | 8% | -1% | 97% (active) | inactive | inactive | inactive | inactive |
| CCCc1cc(Cc2cnc(N)nc2N)cc(CC)c1OC | 1% | 4% | -7% | 97% (active) | inactive | inactive | inactive | inactive |
| COc1cccc(-c2cccc(NC(=O)C3CCN(Cc4ccc(O)cc4)CC3)c2)c1 | 97% (active) | 9% | 0% | 97% (active) | inactive | inactive | inactive | inactive |
| COCn1ncc2cc(-c3cccc(NC(=O)c4csc(NC(C)=O)n4)c3)ccc21 | 68% (active) | 0% | 7% | 89% (active) | inactive | inactive | inactive | inactive |
| COc1cccc2cc(C(=O)N[C@@H](CC(C)C)C(=O)N[C@H](/C=N/N3CCOC3=O)Cc3ccccc3)oc12 | 70% (active) | 6% | -1% | 96% (active) | inactive | inactive | inactive | inactive |
| NCC1CCCN1Cc1ccc(-c2cccc(-c3nc4ccc(F)cc4[nH]3)c2)cc1 (stereo unspecified) | 31% | 38% | 4% | 100% (active) | inactive | inactive | inactive | inactive |
| CNc1ccc(CNCc2cccc(-c3ccc(-c4nc5ccccc5[nH]4)s3)c2)cc1 | 77% (active) | 15% | -3% | 100% (active) | inactive | inactive | inactive | inactive |
| COc1cc(NCC2(CNCc3cn(Cc4ccccc4)c4ccccc34)CCCCC2)nc2ccccc12 | 12% | 65% (active) | 5% | 95% (active) | inactive | inactive | inactive | inactive |
| CN1CCN(c2ccnc3ccc(NC(=O)Nc4ccc(Cl)cc4)cc23)CC1 | 99% (active) | 11% | 0% | 103% (active) | inactive | inactive | inactive | inactive |
| CC(=O)c1ccccc1OCCSc1nnc(Cc2cccs2)n1C1CCCCC1 | 1% | 19% | -5% | 87% (active) | inactive | inactive | inactive | inactive |
| COC1CCC(C(=O)Nc2ccc(-c3cccc(-c4nc5c(C)cccc5[nH]4)c3)cc2)CC1 (stereo unspecified) | 60% (active) | 89% (active) | 1% | 97% (active) | inactive | inactive | inactive | inactive |
| CSc1ccccc1NC(=S)NC1CCN(CCCCCNC(=O)/C=C/c2ccc(Cl)c(Cl)c2)CC1 | 27% | 19% | 4% | 98% (active) | inactive | inactive | inactive | inactive |
| CN(C)CCN1CCN(Cc2cccc(-c3csc(-c4nc5ccccc5[nH]4)c3)c2)CC1 | 97% (active) | 28% | -5% | 100% (active) | inactive | inactive | inactive | inactive |
| CN(CCCNc1ccc(C(=O)Nc2ccc(C(F)(F)F)cc2)cc1[N+](=O)[O-])Cc1ccccc1 | 48% | 25% | -9% | 100% (active) | inactive | inactive | inactive | inactive |
| CC1(C)N=C(N)N=C(N)N1OCCSCCON1C(N)=NC(N)=NC1(C)C | 81% (active) | 34% | -4% | 95% (active) | inactive | inactive | inactive | inactive |
| NCCNc1ccc([N+](=O)[O-])cc1C(=O)Nc1cccc(C(F)(F)F)c1 | 33% | 1% | 0% | 94% (active) | inactive | inactive | inactive | inactive |
| O=C(O)c1ccc(-c2c[nH]c3ncc(-c4ccc(Cl)cc4)cc23)cc1 | 99% (active) | 39% | 7% | 97% (active) | inactive | inactive | inactive | inactive |
